# Source: PubChem
# Most compounds without a hit are left out; they make up all but 12% or so of the library.
# BAZ2B inh = blocks human BAZ2B; actives 4.4% (n = 360,000); Potency, µM (doses to about 114 µM), without a hit: at the highest dose activity change, negative = inhibition, usual class: inhibitors; Q9UIF8; AlphaScreen BAZ2B-H3K14Ac peptide displacement; AID 504333; also: % is scaled to controls: 0 for no effect and ±100 for the full control effect; nearly all actives have a fitted effect of over 60% in size
#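 AlphaScreen luminescence quantifies BAZ2B engagement of H3K14Ac peptide; the protein and biotinylated peptide are both at 50 nM final, buffer PBS pH 7.4 with 0.01% Tween-20, all steps at room temperature.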
# JMJD2A Tudor = JMJD2A Tudor domain (human) inhibition; O75164; AlphaScreen JMJD2A-Tudor / H3K4me3 peptide binding; AID 504339; Potency, µM (titrated, usually from 114 µM), inactives show at the top dose activity change, negative = inhibition, most hits filed as inhibitors; actives 4.4% (n = 390,000); also: % is scaled to controls: 0 for no effect and ±100 for the full control effect; nearly all actives have a fitted effect of over 50% in size
# Sfp inh = inhibitors of Bacillus subtilis Sfp phosphopantetheinyl transferase. actives 3.5% (n = 310,000). Potency, µM, without a hit: largest response in the series, negative = inhibition, usual class: inhibitors. Biochemical Sfp PPTase activity, qHTS. AID 1490;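 also: the enzyme is Sfp with the accession as filed and its product quenches rhodamine fluorescence; 0% = enzyme reaction without inhibitor and -100% = no enzyme wells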
#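 Step 1, compound plus 15 nM Sfp-PPTase, 15 min, room temperature. Step 2, add rhodamine-CoA (5 uM) and BHQ-2-YbbR (12.5 uM). Step 3, read 525/598 nm fluorescence at 0 and 30 min.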
# L3MBTL1 block = L3MBTL1 (human) inhibition | Potency, µM (top dose mostly 57.1 µM), for inactives: top-dose activity, negative = inhibition, most hits filed as inhibitors | Q9Y468 | actives 0.66% (n = 230,000) | AlphaScreen L3MBTL1–H3K9me1 peptide binding; also: % is scaled to controls: 0 for no effect and ±100 for the full control effect; nearly all actives have a fitted effect of over 60% in size
#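 L3MBTL1 (50 nM) pre-complexed 30 min with biotinylated H3(1-15)K9me1 peptide (75 nM), then compounds added for 30 min at room temperature; AlphaScreen streptavidin donor/nickel chelate acceptor beads (10 ug/mL final) read after 30 min dark incubation.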
# HP1b chromo inh = HP1-beta chromodomain-methylated histone interaction inhibition; P83916; AlphaScreen HP1-beta / biotin-H3K9me3 peptide binding; Potency, µM (series often up to 114 µM), for inactives: at the highest dose activity change, negative = inhibition, usual class: inhibitors; actives 0.56% (n = 390,000); also: nearly all actives have a fitted effect of over 70% in size
#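 AlphaScreen: HP1-beta (50 nM) preformed 30 min with biotin-H3(1-18)K9me3 peptide (50 nM) in PBS pH 7.4, 0.01% Tween-20. Compound added for 30 min at RT, then streptavidin donor/nickel chelate acceptor beads (10 ug/mL) for 30 min.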
# G9a block = inhibitors of human histone lysine methyltransferase G9a | G9a H3K9 monomethylation, AlphaScreen, 2 h | Potency, µM (top dose mostly 102 µM), for inactives: at the top dose activity, negative = inhibition, most hits filed as inhibitors | actives 8.8% (n = 350,000); also: % is scaled to controls: 0 for no effect and ±100 for the full control effect; nearly all actives have a fitted effect of over 75% in size
#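 Compounds were preincubated with 20 nM G9a for 15 min, after which biotinylated H3K9 peptide (500 nM) and SAM (20 uM) started a 2 h room-temperature reaction. Monomethylated product was quantified by antibody-based AlphaScreen chemiluminescence.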
# * = called active by the depositor; u = inconclusive; x = not tested or not shown; [ ] = remark or other dose. Calls follow the shape of the dose curve; as a rule, active = well fitted curve in the direction sought with a large enough effect; inconclusive = small, poorly fitted or top-dose-only effect, or another doubt; inactive = no such curve, though single readings can be large; an effect the other way counts as inactive or inconclusive. Potency is read from the fitted curve at half-maximal effect.
SMILES,BAZ2B inh,JMJD2A Tudor,Sfp inh,L3MBTL1 block,HP1b chromo inh,G9a block
COc1ccccc1N1CC(C(=O)Nc2nnc(SCc3ccccn3)s2)CC1=O (configuration not stated),-37%,-12%,-14%,1%,24%,u
Cc1[nH]c2ccc3ncccc3c2c1C,50µM*,-22%,-53%,-21%,27%,u
CCC(C)Sc1nc2c(c(=O)[nH]c(=O)n2C)n1Cc1ccccc1Cl (configuration not stated),-14%,1%,-3%,-5%,7%,25µM*
CCOC(=O)c1c(-c2ccccc2)csc1NC(=O)/C(C#N)=C\c1ccc(O)c(OC)c1,x,28µM*,x,x,u,x
Cc1ccc(OCC(=O)Nc2cc(C(=O)O)cc(C(=O)O)c2)cc1C,-13%,8.9µM*,u,x,-11%,u
Cc1ccc(C)c(N2CCN(C(=O)c3cc(C)nc4c3c(C)nn4-c3cccc(F)c3)CC2)c1,40%[57.1 µM],-4%,x,x,61%,1%[59 µM]
CCOC(=O)c1[nH]c(C)c(C(=O)NCCc2ccccc2)c1C,-7%,-21%,x,x,16%,-9%[59 µM]
O=C(NNC(=O)c1cc2ccccc2oc1=O)c1ccccc1,3%,-9%,50µM*,x,u,32µM*
CCOC(=O)c1c(NC(=O)CSc2nc3cccnc3n2C)sc(C(C)=O)c1C,6%,-15%,u,9%,30%,0%[2.33 µM]
CCc1ccc2c(c1)-c1ccccc1S(=O)(=O)N2CC(=O)N1CCCCC1,-9%,-24%,x,x,-1%,-16%[59 µM]
COC(Cn1c2c(c3cc(C)ccc31)CCCC2NCc1ccccc1)OC (configuration not stated),40µM*,u,-13%,-30%,4%,45µM*
Cc1ccc(-c2nc(S(=O)(=O)c3ccc(C)cc3)c(SCC(N)=O)o2)cc1,3%,-12%,-15%,x,29%,25µM*
COc1ccc(C(=O)NCC2(c3ccccc3)CCOCC2)cc1[N+](=O)[O-],-2%,32µM*,16%,-10%,u,18%[59 µM]
C#CCOCCOCCOCCNc1nc(N2CCN(C(=O)C(Cc3cc4ccccc4[nH]3)n3cc(C(N)C(C)CC)nn3)CC2)nc(N2CCN(C(=O)C(Cc3cc4ccccc4[nH]3)n3cc(C(N)C(C)CC)nn3)CC2)n1 (configuration not stated),28µM*,28µM*,18µM*,u,u,-103%[59 µM]
O=C(CSc1nc2c([nH]c3ccccc32)c(=O)n1-c1ccc(F)cc1)NCc1ccc(F)cc1,0%,3%,x,x,34%[57 µM],-4%[59 µM]
COc1cc2nc(NCCc3ccc(Cl)cc3)n3nc(-c4ccccc4)nc3c2cc1OC,-29%,-8%,x,x,22%,-19%[59 µM]
O=[N+]([O-])/C(C(Cl)=C(Cl)Cl)=C1\Nc2ccccc2O1,50µM*,40µM*,-16%,-13%,u,35µM*
Cc1ccc(NC2=CC(=O)CC(c3ccco3)C2)c(N)c1 (configuration not stated),8%,-28%,-3%,-14%,3%,-16%[59 µM]
COc1cccc(Cn2c(=O)n(CCc3ccccc3)c(=O)c3c2c2cc(OC)ccc2n3C)c1,0%,3%,x,x,29%,u
COc1ccc(Br)cc1C1C(C(=O)Nc2ccc(C)cc2C)=C(C)Nc2ncnn21 (configuration not stated),2%,-15%,x,x,7%,4%[59 µM]
O=C(Nc1ccc(F)cc1Cl)C1Cc2ccccc2N1C(=O)c1ccccc1 (configuration not stated),-10%,-7%,x,x,2%,30%[59 µM]
CC1(C)OC(=O)C2(Cc3ccccc3N3CCC(c4ccccc4)CC32)C(=O)O1 (configuration not stated),x,-9%[57.1 µM],x,x,-1%[57 µM],x
Cc1ccc(Cl)cc1Nc1sc(C(=O)c2ccc(F)cc2)c(N)c1S(C)(=O)=O,-19%,-10%,x,x,53%,2%[59 µM]
O=C(O)c1ccc(Cl)c(S(=O)(=O)Nc2ccc(S(=O)(=O)Nc3cccc(Cl)c3)cc2)c1,-33%,-6%,16%,x,-2%,56µM*
Cc1ccc(NC(=O)CSCc2cc(=O)c3ccccc3[nH]2)c(C)c1,11%,-7%,x,x,25%[57 µM],13%[59 µM]
SMILES,BAZ2B inh,JMJD2A Tudor,Sfp inh,L3MBTL1 block,HP1b chromo inh,G9a block
COc1cc(C2Nc3ccccc3C(=O)N2Cc2ccco2)cc(OC)c1OC (configuration not stated),x,-34%,x,x,9%,x
Cc1cccc(N2CCN(S(=O)(=O)c3ccc4c(c3)CC(=O)N4C)CC2)c1C,-21%,4%,-4%,x,38%,-22%[59 µM]
COc1ccc(S(=O)(=O)N2CCN(Cc3cccc(F)c3)CC2)cc1,x,3.2µM*,x,x,u,x
CCCN1CCN(CCCNC(=O)Cn2c(-c3cccs3)cc3cc(Cl)ccc32)CC1,-26%,-31%,x,x,43%,u
NCCCC[C@@H]1NC(=O)c2cc([N+](=O)[O-])cc(F)c2NCCCC[C@@H](C(N)=O)NC(=O)CNC1=O,0%,-24%,4%,8%,37%,-22%
Cc1ccc(CN2C(=O)C(=O)c3cc(Br)cc(C)c32)cc1,13µM*,25µM*,x,x,13µM*,11µM*
C[C@H](N)c1nnc(SCC(N)=O)o1,56µM*,-19%,-20%,x,-17%,13µM*
CN1C(=O)Cc2cc(S(=O)(=O)N3CCOCC3)ccc21,7%,-6%[57.1 µM],4%,-4%,-8%,40µM*
O=C(Nc1cc2c3c(c1)CC(=O)N3CCC2)c1ccco1,-19%,-15%,x,-3%,-3%,35µM*
Cc1cc(Nc2ccccc2F)n2ncnc2n1,6%,-13%,11%,10%,50%,50µM*
CC(=O)N1CCc2cc(S(=O)(=O)NC(Cc3ccccc3)C(=O)Nc3ccc(C)cc3C)ccc21 (configuration not stated),x,-21%,x,x,14%,-13%[59 µM]
COc1cc(/C=N/N=C2/C(=O)Nc3ccccc32)ccc1O,u,u,2%,-7%,-36%,u
CCC(C)(C)n1nnnc1C(c1ccc2ncccc2c1)N1CCN(c2ccc(O)cc2)CC1 (configuration not stated),-33%,14µM*,20µM*,x,13%[57 µM],10µM*
COCCN1CCc2c(C)nc3c(-c4ccc(OC)c(OC)c4)cnn3c21,-5%,-7%,0%,-2%,34%,79µM*
CCN(C(=O)c1sc2nc3n(c(=O)c2c1C)CCCCC3)c1ccccc1F,-34%,-2%,x,x,58%,8.9µM*
COCC[N+]1(C)CCCCC1,-35%,u,5%,-13%,10%,4.5µM*
C[n+]1ccccc1N1CCN(c2ccccc2Cl)CC1,-14%,79µM*,-7%,4%,-1%,4µM*
CCCCCCC(=O)NCC(=O)OCC(=O)c1ccccc1,9%,-10%[11.4 µM],10%,3%,61%,25µM*
O=C(Nc1ccc(S(=O)(=O)NCc2ccco2)cc1)c1cccc(F)c1,-29%,-20%,20%,x,-16%,56µM*
O=C(CN1C(=O)/C(=C/c2ccco2)SC1=S)NC1CCS(=O)(=O)C1 (configuration not stated),u,u,25µM*,x,-34%,40µM*
